Hits are enriched below; roughly 9.6% of the tested compounds scored in any of these assays.
L major viab: inhibitors of Leishmania major promastigote growth; AID 1063; actives 9% (n = 200,000); inhibition, % at 10 µM; Leishmania major promastigotes, resazurin fluorescence viability; in the data active = inhibition above about 50%;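 also: promastigotes grown with compound for 44 hours at 28 °C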
Ins promoter up: MIN6 insulin promoter up-regulation; AID 1625; z-score at 5 µM; actives 0.3% (n = 190,000); MIN6 insulin promoter-GFP reporter, high-content imaging; active compounds read high;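 active = z-score above 3 at 5 µM with at least 500 cells counted in the well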
INS promoter inh: TRM-6 insulin promoter activity inhibition | TRM-6 cells (human fetal islet line), insulin promoter-eGFP reporter, imaging; reporter expression induced with tamoxifen | actives 0.9% (n = 130,000) | inhibition, % at 2 µM;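 active = inhibition above the mean plus 3 SD, with well images judged a real hit on visual review, cut at about 60% in these data, passing the limit was not always enough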
Autophagy HCS: autophagy modulation, high-content screen; MEF GFP-LC3 puncta imaging; test concentration mostly 10 µM; calls only at 10 µM (by protocol); actives 0.98% (n = 190,000);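 active = percentage of spot-positive cells more than 3 SD above its plate mean, without a fluorescence outlier flag or 80% toxicity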;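 also: spot-positive cell cutoff set from DMSO-treated cells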
PTEN del growth: suppresses growth of cells with PTEN deletion; HCT116 PTEN-null viability, CellTiter-Glo, 60 h; active compounds read low; viability, % at 10 µM; actives 1.2% (n = 140,000);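 active = viability at or below a set limit, 4 SD under the median of all tested compounds, cut at about 3.7% in these data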;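 also: PTEN knockout HCT116 line with beta catenin targeted HCT116 as companion control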
HCT116 bCat-KO: beta-catenin-lacking colon tumor cell growth suppression; actives 1.5% (n = 140,000); HCT116 beta-catenin knockout viability, CellTiter-Glo, 60 h; active compounds read low; AID 818; viability, % at 10 µM;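 active = viability at or under a set limit, the compound median less 4 SD, cut at about 6% in these data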;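 also: 0% = Hyamine 1622 control at 20 µM and 100% = untreated cell control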
An asterisk follows results filed as active.

Screening COc1ccc(OC)c(C(=O)COC(=O)CNC(=O)c2ccccc2)c1 returned L major viab -1.9, Ins promoter up -0.09, Autophagy HCS inactive, PTEN del growth 83.3 and HCT116 bCat-KO 97.0.
Screening Cn1c(=O)c(C(=O)COC(=O)c2cc(C(F)(F)F)nc3ccccc23)c(N)n(Cc2ccccc2)c1=O returned L major viab 44.9, Ins promoter up -1.18, INS promoter inh -40.0, Autophagy HCS inactive, PTEN del growth 54.5 and HCT116 bCat-KO 43.7.
For COCCSc1ccccc1C(=O)N1CCCC(C)C1 (configuration not stated) the results were L major viab 0.0, Ins promoter up 0.32 and Autophagy HCS inactive.
Screening Cc1ccc(NC(=O)c2ccc(NCCN)c([N+](=O)[O-])c2)cc1 returned L major viab 88.6*, INS promoter inh -12.9, Autophagy HCS inactive, PTEN del growth 81.2 and HCT116 bCat-KO 84.5.
O=C(c1cc(N2C(=O)C3C4CCC(C4)C3C2=O)ccc1Cl)N1CCN(c2ccc(F)cc2)CC1 (configuration not stated) was read as L major viab 75.4*, Ins promoter up 0.11, INS promoter inh 40.5, Autophagy HCS inactive, PTEN del growth 73.6 and HCT116 bCat-KO 71.5.
Screening CCOC(=O)C1(Cc2ccccc2)CCN(Cc2cccc3c2OCO3)CC1 returned L major viab 66.2*, Ins promoter up -0.38 and Autophagy HCS active.
For COc1ccc(Cl)c2c1[nH]c1nc(SCc3ccccn3)nnc12 the results were L major viab 52.4*, Ins promoter up -2.2, INS promoter inh 7.7 and Autophagy HCS inactive.
Screening Cn1c(=O)c(C(=O)COC(=O)c2cc(-c3ccco3)nc3ccccc23)c(N)n(CC2CC2)c1=O returned L major viab 62.1*, Ins promoter up -1.97, INS promoter inh 23.8, Autophagy HCS inactive, PTEN del growth 36.4 and HCT116 bCat-KO 39.4.
`CSCCC(NC(=O)c1ccc([N+](=O)[O-])cc1Cl)C(=O)OCC(=O)C12CC3CC(CC(C3)C1)C2` (configuration not stated) gave L major viab 99.4*, Ins promoter up 0.64, INS promoter inh 30.6, Autophagy HCS inactive, PTEN del growth 99.2 and HCT116 bCat-KO 82.4.
Screening CC1CCCC(NC(=O)CSc2ccc(F)cc2)C1C (configuration not stated) returned L major viab -2.3, Ins promoter up 0.94, INS promoter inh 7.1 and Autophagy HCS inactive.
Screening COc1ccc(C(=O)Oc2ccc(F)cc2C(=O)/C=C/c2ccc(OC)c(OC)c2)cc1 returned L major viab 35.4, Ins promoter up -0.13, Autophagy HCS inactive, PTEN del growth 101.4 and HCT116 bCat-KO 97.6.
Cc1ccc2c(c1)/C(=N/OC(=O)c1ccc(F)cc1)CCS2 was read as L major viab -0.7, INS promoter inh 3.6, Autophagy HCS inactive, PTEN del growth 93.2 and HCT116 bCat-KO 84.9.
Screening COc1cc(OC)cc(C(=O)NCCOc2ccccc2)c1 returned L major viab 3.5, Ins promoter up 0.19, INS promoter inh 33.3, Autophagy HCS inactive, PTEN del growth 101.3 and HCT116 bCat-KO 91.4.
Screening CC(C)=CCCC1=CCC(/C=N/NC(N)=O)C(C)C1 (configuration not stated) returned L major viab 25.1, Ins promoter up 0.02, INS promoter inh -3.3, Autophagy HCS inactive, PTEN del growth 93.6 and HCT116 bCat-KO 93.1.
`CN(C(=O)c1cccnc1)c1nnc(-c2ccccn2)s1` gave L major viab -0.9, Ins promoter up 0.92, Autophagy HCS inactive, PTEN del growth 98.4 and HCT116 bCat-KO 94.6.
`CC1=NOC(=O)/C1=C\c1ccc(-c2cccc(Cl)c2)o1` gave L major viab 97.3*, Ins promoter up 0.7, INS promoter inh 5.7, Autophagy HCS inactive, PTEN del growth 3.7* and HCT116 bCat-KO 1.1*.
Screening CN(C)C(=O)COc1ncnc2scc(-c3ccc(F)cc3)c12 returned L major viab -3.5, Ins promoter up 0.16, INS promoter inh 33.3 and Autophagy HCS inactive.
Screening CCOC(=O)C1(Cc2ccccc2)CCCN(C2CCN(C(C)=O)CC2)C1 (configuration not stated) returned L major viab 79.3*, Ins promoter up 0.92 and Autophagy HCS inactive.
`O=C(NCCC(c1ccccc1)c1ccccc1)c1cccs1` gave L major viab 28.9, Ins promoter up 0.66, Autophagy HCS inactive, PTEN del growth 65.4 and HCT116 bCat-KO 73.1.
For CCOc1cc(C)nc(NCc2ccccc2)n1 the results were L major viab 64.7*, Ins promoter up -1.88, INS promoter inh 13.3, Autophagy HCS inactive, PTEN del growth 58.1 and HCT116 bCat-KO 61.1.
`S=C(NN=C1C2CC3CC(C2)CC1C3)Nc1ccccc1` gave L major viab 98.7*, INS promoter inh -13.3, Autophagy HCS inactive, PTEN del growth 69.7 and HCT116 bCat-KO 69.5.
O=C(CCCSc1ccccc1)Nc1nc(-c2ccccn2)cs1 was read as L major viab 100.3*, Ins promoter up 1.08, INS promoter inh -8.6, Autophagy HCS inactive and HCT116 bCat-KO 14.7.
COc1cc(/C=C/C(=O)c2cccc([N+](=O)[O-])c2)cc(OC)c1OC was read as L major viab 100.4*, INS promoter inh 56.2, Autophagy HCS inactive, PTEN del growth 1.4* and HCT116 bCat-KO 2.1*.
Screening COc1cc(C)c(Cl)cc1S(=O)(=O)NCCCN1CCOCC1 returned L major viab 85.5*, INS promoter inh 39.1, Autophagy HCS inactive, PTEN del growth 88.3 and HCT116 bCat-KO 86.5.
For O=C(CN1CCC(n2nnc3cc(C(F)(F)F)ccc32)CC1)Nc1ccc2c(c1)OCCO2 the results were L major viab 18.2, Ins promoter up -1.38, INS promoter inh 27.3, Autophagy HCS inactive, PTEN del growth 98.5 and HCT116 bCat-KO 86.2.
For Cc1ccc(/C=N\NC(=O)c2ccc(Cn3cc(Br)c([N+](=O)[O-])n3)o2)o1 the results were L major viab 0.6, Ins promoter up -0.08 and Autophagy HCS inactive.
COc1ccccc1NC1=C(N2CCCCC2)C(=O)c2ccccc2C1=O was read as L major viab 99.8*, Ins promoter up -0.96, Autophagy HCS inactive, PTEN del growth 5.3 and HCT116 bCat-KO 3.1*.
For c1ccc(-c2cn3nc(-c4ccccc4)cnc3n2)cc1 the results were L major viab -5.7, Ins promoter up -0.05, Autophagy HCS active, PTEN del growth 99.6 and HCT116 bCat-KO 97.5.
CCOC(=O)C1(Cc2ccccc2)CCN(Cc2ccc(C)s2)CC1 was read as L major viab 7.1, Ins promoter up -0.43 and Autophagy HCS inactive.
For CCOc1cc(C=O)cc(Br)c1OCC(=O)NCCc1ccccc1 the results were L major viab 46.0, Ins promoter up 0.15 and Autophagy HCS inactive.
